Results on 7 sequences are retold here after the supplement of paper PMC6555819.

Holding throughout (experiment): PBM binding z-score (relative to random genomic background probes); higher = stronger binding; sequences stand for … in GC…GCGATTGACAGCGTAGAATGAAGG
The test system of experiment [1] is FXR:RXRa (NR concentration 270 nM, RXRa partner concentration 90 nM). The method, boiled down:
(§1)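 Custom Agilent 4×180K protein-binding microarrays carried double-stranded probes. Their 34-nt variable regions held direct-repeat seeds, single-nucleotide variants, half-site ablations and random human genomic background sequences. Arrays were incubated 1 h with ligand-free nuclear receptor dimers in PBS pH 7.4, 2% milk, 0.02% Triton X-100, 1 mM DTT, 0.2 mg/mL BSA and 0.4 mg/ml salmon testes DNA. Antibodies against each partner (one per run) detected binding, and scanned fluorescence was regression-normalized. Binding z-scores use random background probes as reference.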

Experiment [2] deals with LXRa:RXRa (NR concentration 270 nM, RXRa partner concentration 90 nM). An outline of the steps: as §1
Experiment [3] has as its system LXRa homodimer (NR concentration 270 nM). An outline of the steps:
as §1

Experiment [4] has as its system LXRb:RXRa (NR concentration 270 nM, RXRa partner concentration 90 nM). The method, boiled down: as §1
For experiment [5], the system named is LXRb homodimer (NR concentration 270 nM). An outline of the steps: as §1
Experiment [6] has as its system PPARa:RXRa (NR concentration 270 nM, RXRa partner concentration 90 nM). The method, boiled down:
as §1

For experiment [7], the system named is PPARg:RXRa (NR concentration 180 nM, RXRa partner concentration 90 nM). An outline of the steps: as §1
Experiment [8] deals with PPARg:RXRa 270nM:90nM, anti-RXR (NR concentration 270 nM, RXRa partner concentration 90 nM). An outline of the steps:
as §1

Experiment [9] deals with PPARg:RXRa 30nM:10nM, anti-RXR (NR concentration 30 nM, RXRa partner concentration 10 nM). An outline of the steps:
as §1

The test system of experiment [10] is PPARg:RXRa 90nM:30nM, anti-RXR (NR concentration 90 nM, RXRa partner concentration 30 nM). An outline of the steps: as §1
The test system of experiment [11] is PPARg:RXRa DBDmut IVT, anti-RXR (DBD mutation: RXRa K156A/R161A, NR concentration 270 nM, RXRa partner concentration 90 nM). An outline of the steps:
as §1

In experiment [12] the test system is PPARg:RXRa IVT, anti-PPARg (NR concentration 270 nM, RXRa partner concentration 90 nM). The method, boiled down:
as §1

Experiment [13] concerns PPARg DBDmut:RXRa IVT, anti-PPARg (DBD mutation: PPARg1 K132A/R137A, NR concentration 270 nM, RXRa partner concentration 90 nM). An outline of the steps: as §1
The subject of experiment [14] is PPARg DBDmut IVT, anti-PPARg (DBD mutation: PPARg1 K132A/R137A, NR concentration 270 nM). The method, boiled down: as §1
The subject of experiment [15] is PPARg homodimer (NR concentration 180 nM). The method, boiled down:
as §1

For experiment [16], the system named is PXR:RXRa (NR concentration 270 nM, RXRa partner concentration 90 nM). The method, boiled down:
as §1

Experiment [17] has as its system PXR homodimer (NR concentration 270 nM). The method, boiled down: as §1
Experiment [18] deals with RARa:RXR (NR concentration 270 nM, RXRa partner concentration 90 nM). An outline of the steps: as §1
Experiment [19] has as its system RARa homodimer (NR concentration 270 nM). The method, boiled down:
as §1

The subject of experiment [20] is RARb:RXRa (NR concentration 270 nM, RXRa partner concentration 90 nM). The method, boiled down:
as §1

Take TCTAGTTGGTCACGAAGGTCACACACGACGGGTA: the PBM binding z-score in [1] is 2.82; in experiment [2] it was 3.04; in [3], 1.75; in experiment [4], 3.17; in [5], 0.769; in experiment [6], 3.71. The PBM binding z-score in [7] was 3.45; in experiment [8], 4.6; in experiment [9], 3.66; in [10] it was 4.25; in experiment [11], 2.83; in experiment [12], 4.36. Besides, the PBM binding z-score in experiment [13] is 1.5; in experiment [14] it was 1.16; in experiment [15], 3.64; in experiment [16], 3.95; in experiment [17] it was 1.05; in experiment [18] it was 4.14. Besides, the PBM binding z-score was 2 in experiment [19] and 4.01 in [20].

For TCTATTAGTTGATTAAGGCAACCGAAACAGCGGA, the PBM binding z-score in experiment [1] came out at 0.785; in experiment [2], 0.541; in [3], 0.0619; in experiment [4] it was 0.645; in experiment [5] it was 0.994; in experiment [6], 0.614. Moreover, the PBM binding z-score amounted to 0.172 in experiment [7]; 2.06 in experiment [8]; 3.75 in experiment [9]; 2.99 in experiment [10]; 2.31 in experiment [11]; 0.341 in experiment [12]. Also, the PBM binding z-score came out at 1.4 in [13]; 0.689 in [14]; 0.977 in experiment [15]; 0.454 in experiment [16]; 0.378 in experiment [17]; 0.873 in [18]. Moreover, the PBM binding z-score amounted to 1.34 in [19] and 0.0773 in experiment [20].

Turning to GCTAGCAGGCCACTTGGGTCACTCAATGACGGGC, the PBM binding z-score in experiment [1] is 0.0158; in experiment [2], -0.115; in experiment [3], -0.748; in experiment [4], 0.0102; in experiment [5] it was -0.778; in experiment [6] it was 0.888. In addition, the PBM binding z-score in [7] was 0.483; in experiment [8], 0.199; in experiment [9] it was -0.326; in experiment [10] it was -0.355; in [11], 1.43; in [12], 1.32. Also, the PBM binding z-score was -1.04 in [13]; -0.967 in experiment [14]; -0.431 in experiment [15]; 0.269 in [16]; -0.237 in experiment [17]; 0.575 in [18]. Also, the PBM binding z-score in [19] was -0.207; in [20] it was 1.34.

Take CCTACTGGGCCACGAAAGGTCATTGAATCAGTGA: the PBM binding z-score in experiment [1] came to 3.69; in experiment [2], 5.1; in [3] it was 4.09; in [4], 4.26; in [5], 0.492; in experiment [6], 4.68. The PBM binding z-score in [7] was 4.56; in experiment [8], 5.1; in experiment [9], 2.28; in [10], 4.03; in experiment [11] it was 5.88; in [12], 5.52. The PBM binding z-score in experiment [13] was 0.0728; in experiment [14] it was -0.421; in experiment [15], 2.53; in experiment [16] it was 5.09; in experiment [17], 1.26; in [18], 5.07. Besides, the values for the PBM binding z-score in experiment [19] and in experiment [20] were 0.674 and 4.03, respectively.

For the sequence GCTGCTATGTCAGGTTGGTCAGCTAACGGGTACG, the PBM binding z-score is -0.0269 in experiment [1]; -0.171 in experiment [2]; -0.277 in [3]; -0.513 in experiment [4]; -0.58 in experiment [5]; -0.327 in experiment [6]. For the same sequence, the PBM binding z-score is -0.164 in experiment [7]; -0.401 in experiment [8]; -0.739 in [9]; -0.312 in experiment [10]; 0.218 in [11]; -0.36 in [12]. Also, the PBM binding z-score is -0.641 in experiment [13]; -1.12 in experiment [14]; -0.452 in experiment [15]; -0.319 in experiment [16]; -0.426 in [17]; -0.149 in experiment [18]. Further, the PBM binding z-score is -0.632 in [19] and 0.458 in experiment [20].

Regarding TCGAGTAGGTTAGTCGGAGCATTCAGCCAACATA, the PBM binding z-score was -0.453 in experiment [1]; -0.512 in experiment [2]; -0.667 in experiment [3]; -0.741 in experiment [4]; -1.46 in experiment [5]; 0.0631 in experiment [6]. Moreover, the PBM binding z-score is -0.127 in [7]; 0.379 in experiment [8]; 0.624 in [9]; 0.538 in [10]; 2.04 in experiment [11]; 1.68 in experiment [12]. The PBM binding z-score in experiment [13] is -0.361; in [14], -0.571; in [15] it was 0.0245; in experiment [16] it was -0.452; in experiment [17] it was -0.761; in experiment [18] it was -0.167. Moreover, the PBM binding z-score in experiment [19] was -0.593; in experiment [20], -0.208.

On to TCATATAGATAAATGCTAGGTGAAAGTCCGATCT, for which the PBM binding z-score in experiment [1] is 0.784; in experiment [2] it was 0.813; in [3], 0.103; in experiment [4] it was 0.591; in experiment [5], -0.152; in experiment [6], 0.912. The PBM binding z-score in experiment [7] turned out to be 0.876; in experiment [8] it was 2.09; in [9] it was 3.93; in [10], 3.03; in experiment [11], 2.73; in experiment [12], 0.677. In addition, the PBM binding z-score came to 0.125 in experiment [13]; 0.81 in experiment [14]; 0.438 in [15]; 0.417 in [16]; 0.256 in experiment [17]; 0.494 in experiment [18]. The PBM binding z-score in experiment [19] was found to be 1.19; in [20], 0.184.
